Bioassay records (PubChem)
ELG1 repair inh – blocks ELG1-dependent DNA repair in HEK293T cells; AID 504467; HEK293T ELG1-luciferase reporter, luminescence, 16 h; DNA damage induced by 5-fluorouridine; 330,000 compounds, 2.3% hits; Potency, µM (titrated, usually from 46.1 µM), for the others: at the top dose activity change, negative = inhibition, hits mostly inhibitors; note: % is set by controls: 0 for no effect and ±100 for the full control effect; nearly all actives have a fitted effect of over 55% in size
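HEK293T cells expressing luciferase-tagged ELG1 (2,000/well) received 5-Fluorouridine plus compound or DMSO for 16 hr at 37 °C. Luciferase was read by ONE-Glo luminescence after 30 min at room temperature.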
SMN2 splice up – increases expression of the SMN2 splice variant; HEK293 SMN2-luciferase splicing reporter, luminescence, 30-36 h; Potency, µM (series often up to 46.1 µM), without a hit: at the top dose activity change, positive = activation, actives largely listed as activators; 210,000 compounds, 2.8% hits; AID 1458; note: % of control where 0% means no effect; nearly all actives have a fitted effect of over 55% in size
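HEK293 cells carry an SMN2 minigene-luciferase reporter in which exon 7 inclusion puts luciferase in frame. Cells were seeded at 2000 cells/well, attached for 10-12 hours, then exposed to compounds for 30-36 hours at 37C before ONE-Glo luminescence.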
FLuc modulator – inhibits or activates purified firefly luciferase, miR-21 counter-screen | 360,000 compounds, 6.9% hits | P08659 | Potency, µM (doses to about 57.5 µM), without a hit: at the highest dose activity change, negative = inhibition, usual class: inhibitors | purified FLuc, Km substrates, luminescence inhibition;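 note: plate controls were vehicle for no effect and reference inhibitor for full effect; nearly all actives have a fitted effect of over 55% in size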
Target sequence (P08659 whole entry, looked up): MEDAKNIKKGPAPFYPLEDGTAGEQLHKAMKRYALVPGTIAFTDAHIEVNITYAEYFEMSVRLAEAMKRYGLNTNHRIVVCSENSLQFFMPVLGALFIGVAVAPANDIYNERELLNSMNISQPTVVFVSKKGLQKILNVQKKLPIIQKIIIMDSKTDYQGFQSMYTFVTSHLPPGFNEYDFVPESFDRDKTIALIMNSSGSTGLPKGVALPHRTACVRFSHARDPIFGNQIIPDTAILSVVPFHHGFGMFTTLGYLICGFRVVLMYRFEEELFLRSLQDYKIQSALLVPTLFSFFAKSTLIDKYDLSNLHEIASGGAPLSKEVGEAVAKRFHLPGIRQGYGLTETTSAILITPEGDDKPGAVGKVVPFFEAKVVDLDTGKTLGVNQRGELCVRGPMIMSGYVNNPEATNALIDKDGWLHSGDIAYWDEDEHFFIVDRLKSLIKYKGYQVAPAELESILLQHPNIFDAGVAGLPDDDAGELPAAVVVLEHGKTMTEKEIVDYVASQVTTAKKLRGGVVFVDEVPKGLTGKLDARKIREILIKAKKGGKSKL
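Biochemical qHTS of compounds, final roughly 60 µM downward over six points, against 10 nM purified firefly luciferase using Km concentrations of substrates (10 uM D-luciferin, 10 uM ATP) in Tris acetate pH 7.5 buffer; luminescence output.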
NPC1 prom act – activates the NPC1 promoter. Huh7 NPC1 promoter luciferase reporter, 24 h. Potency, µM (series often up to 9.22 µM), for inactives: at the top dose activation, actives largely listed as activators. 320,000 compounds, 2.4% hits. AID 485313; note: % of control where 0% means no effect; nearly all actives have a fitted effect of over 60% in size
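Stable NPC1-promoter luciferase Huh7 line; cpd (DMSO) 24 h, 37 °C, 5% CO2; Amplite luciferase reagent 10 min RT; luminescence readout. qHTS format.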
Rab9 promoter act – activators of Rab9 promoter | 320,000 compounds, 2.8% hits | Potency, µM (top dose mostly 9.22 µM), for inactives: at the top dose activation, negative = inhibition, hits mostly activators | Huh7 Rab9 promoter-luciferase reporter, luminescence, 24 h; note: % of control where 0% means no effect; nearly all actives have a fitted effect of over 60% in size
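Luminescence from Amplite-detected luciferase (10 minutes, ambient) reports Rab9 promoter activation. Before that, stable Rab9-luciferase Huh7 cells (1500/well, reduced-serum OP-MEM I plus 10% FBS) were exposed to compound for 24 hours at 37C.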
ELG1 genotoxic – genotoxicity induction in ELG1-luciferase HEK293T cells; HEK293T ELG1-luciferase reporter, luminescence, 16 h; Potency, µM (series often up to 46 µM), without a hit: at the top dose activity change, positive = activation, usual class: activators; 330,000 compounds, 1.3% hits; AID 504466; note: % of control where 0% means no effect; nearly all actives have a fitted effect of over 60% in size
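Cells (2,000/well) expressing the ELG1-luciferase fusion are dosed by pin tool and kept 16 hr at 37 °C, 5% CO2. Signal comes from ONE-Glo luciferase reagent after 30 min at room temperature.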
Active calls of the source: *; ? = inconclusive; . = no result given; [ ] = remark or other dose. The list is not random: actives were taken first. Their share in the collection is about 9.2%. Calls come from the whole dose curve; as a rule, active = well fitted curve in the direction sought with a large enough effect; inconclusive = small, poorly fitted or top-dose-only effect, or another doubt; inactive = no such curve, though single readings can be large; an effect the other way counts as inactive or inconclusive. Potency is the fitted concentration of half-maximal effect.

SMILES	ELG1 repair inh	SMN2 splice up	FLuc modulator	NPC1 prom act	Rab9 promoter act	ELG1 genotoxic
CC(=O)c1ccc(NC(=O)c2noc(C(C)C)c2[N+](=O)[O-])cc1	35%	-8%	-14%	14%	18%	13%
O=C(OCC(O)COC(=O)c1cccnc1)c1cccnc1	-3%	.	2%	8%	0%	-1%
CCOc1ccccc1/C=C(/C#N)C(N)=O	?	.	5%	2%	-2%	3%
COc1cc(/C=N/NC(=O)c2cccc(N3CCCC3=O)c2)ccc1O	28%	.	?	-3%	3%	9%
COc1cccc(C(=O)CC(=O)C(=O)Nc2cc(OC)c(OC)c(OC)c2)c1	6%	.	-2%	-8%	-1%	2%
CCOc1ccc(/C=C2\SC(=S)N(CCC(=O)Nc3ccc(C(=O)O)cc3)C2=O)cc1	?	.	2.7µM*	3%	-8%	13%
Cc1cc2oc(=O)ccc2cc1[N+](=O)[O-]	11%	.	0%	-3%	-1%	1%
Cc1ccc(CN2CCN(C3CCNCC3)C(=O)C2=O)cc1	.	.	2%	.	.	.
O=C(N/N=C/c1cc(Br)cs1)c1ccc2c(c1)OCCO2	?	.	1.3µM*	3%	?	15%
COC(=O)c1ccc(CSc2nc3c([nH]c4ccccc43)c(=O)n2-c2cc(C)cc(C)c2)o1	.	.	1%	.	.	.
Cc1cccc(NC(=O)c2cnc3n(c2=O)CCS3)c1	?	11µM*	12µM*	3.5µM*	3.5µM*	?
Fc1ccc(-n2nnc(-c3nccs3)n2)cc1	?	.	3.4µM*	0.5µM*	0.5µM*	3.7µM*
CC(=O)c1ccc(NC(=O)CSc2nc(Nc3ccccc3)nc(N3CCOCC3)n2)cc1	5.8µM*	.	-4%	-4%	-4%	2%
CC(C)N(Cc1ccccc1)C(=O)CN1C(=O)NC2(CCCCCC2)C1=O	-2%	.	4%	-8%	-1%	0%
COc1ccc2nc(N=Nc3c(O)ccc4ccccc34)sc2c1	-17%	.	-16%	0%	-29%	7%
Cc1nn(-c2ccccc2)c(N2CCCC2)c1/C=N/NC(=O)c1ccccc1O	-11%	13%	-16%	-2%	-6%	-4%
COc1ccc(C2=C(C=Nc3c(C)n(C)n(-c4ccccc4)c3=O)C(c3ccccc3C)c3ccccc3O2)cc1OC (stereo not given)	2.9µM*	-14%	-1%	-3%	-11%	-9%
N#CC(C#N)=C1C=CC=CN1/C(=C\c1ccccc1Cl)C(=O)c1ccccc1	?	-117%	?	-21%	-28%	-22%
Cc1nnc(SCC(=O)c2c[nH]c3ccccc23)n1C1CC1	?	.	-13%	-2%	2%	1%
CCc1ccc(C(=O)COC(=O)c2nn(C)c(=O)c3ccccc23)cc1	3%	1%	19µM*	-2%	-4%	0%
COc1cc2c(cc1OC)[C@@H]1O[C@](CCCCN3C(=O)c4ccccc4C3=O)(C2)Oc2cc(C)n(-c3ccccc3)c(=O)c21	.	.	-5%[11.5 µM]	-2%[1.84 µM]	3%[1.84 µM]	.
C#CCOCCOCCOCCNc1nc(N2CCN(C(=O)CCCCCCCCCCNC(=O)[C@H](CCCCN)n3cc(C)nn3)CC2)nc(N2CCN(C(=O)CCCCCCCCCCNC(=O)[C@@H]([C@H](C)O)n3cc(C)nn3)CC2)n1	14µM*	.	0%	1%	-2%	1%
Cc1ccc(NC(=O)CSc2nnc3ccc(-c4ccncc4)nn23)cc1	5.8µM*	.	-7%	3%	19%	-15%
CN1c2ccc(Cl)cc2C(=O)NC1c1ccc([N+](=O)[O-])s1 (stereo not given)	21µM*	.	3%	-2%	-4%	-5%
Cc1ncc(CO)c2c1Oc1nc(-c3ccccc3)nc(SCC(=O)N(C)c3ccccc3)c1C2	?	.	-4%	-8%	-2%	.
SMILES	ELG1 repair inh	SMN2 splice up	FLuc modulator	NPC1 prom act	Rab9 promoter act	ELG1 genotoxic
Brc1ccc(-c2cn3ccccc3n2)s1	?	7.1µM*	0.76µM*	1µM*	0.35µM*	0.65µM*
CCOC(=O)c1cccc(NC(=O)NCc2ccc3c(c2)CCN3C(=O)CC)c1	.	.	-13%	.	.	.
O=C(Nc1sc2c(c1-c1nc3ccccc3[nH]1)CCCC2)C1CCCC1	?	-4%	?	6%	8%	1%
Cc1ccc(C(=O)N/C(=C/c2cccnc2)C(=O)N2CCCCCC2)cc1	2%	.	-1%	1%	21%	9%
CN(C)c1ccc(C2NC(=O)c3ccccc3N2)cc1 (stereo not given)	?	.	9.5µM*	11%	17%	?
Cc1csc(NC(=O)c2ccc(COc3ccccc3)o2)n1	?	.	17µM*	1µM*	?	1%
COc1ccccc1Oc1ccc(N/C=C/C(=O)c2ccco2)cc1	?	11µM*	5.4µM*	3.2µM*	1.4µM*	?
O=C(Nc1ccc2c(c1)OCO2)c1noc2c1CCCCC2	?	5.6µM*	2.1µM*	0.56µM*	0.45µM*	?
O=c1sc(Nc2ccccc2)nc2ccsc12	?	1%	12µM*	7%	?	18µM*
CC(C)C(=O)Nc1cccc(C(=O)Nc2ccccc2C(=O)O)c1	?	-6%	7.6µM*	7%	16%	-1%
O=C(COc1ccc(OCc2ccccc2)cc1)NC1CCOC1=O (stereo not given)	?	10%	21µM*	1%	-24%	-1%
C#CCSc1ncc(-c2ccccc2)cn1	?	3%	?	19%	?	12%
CS(=O)(=O)c1ccc(Cl)c(C(=O)OCC(=O)NC2CCCCCCC2)c1	-6%	.	-5%	-3%	1%	1%
COCCN(C(=O)CCl)C(C(=O)NC1CCCCC1)c1ccccc1C (stereo not given)	21µM*	?	1%	-13%	-44%	-12%
CCN(c1ccccc1)S(=O)(=O)c1ccc(Cl)c(NC(=O)CNC(C)c2ccccc2)c1 (stereo not given)	15µM*	.	.	.	.	0%
O=C1c2ccccc2-c2onc3c(Oc4ccccc4)cc(O)c1c23	?	11µM*	?	9%	1%	?
O=C(c1cc(-c2ccc(Cl)c(Cl)c2)on1)N1CCCCC1	?	22µM*	4.3µM*	2.8µM*	1µM*	?
c1ccc(-c2csc(N3CCN(c4ccccn4)CC3)n2)cc1	?	-28%	11µM*	?	?	-14%
